Experimental findings from PubChem BioAssay (EPA / NIEHS) are described below.

Molecules are shown by their SMILES. Records with an inconclusive call do not appear. Active and inactive are the calls of the source. Rule for the calls, unless noted: active = hit-call score of the fitted dose curve at least 0.9, where 1 is the maximum; inactive = score below 0.9.

For test [1], the target named is Paired box protein Pax-6 (Homo sapiens) (UniProt P26367). Kind of test: ATG_Pax6_CIS: Attagene CIS-FACTORIAL HepG2 Assay for human Paired Box 6 (PAX6) (AID 2282956). Particulars: HepG2 CIS-FACTORIAL PAX6 reporter transcription, RNA readout; actives raise or lower the signal. The method, boiled down: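 Transient MRTU transfection of HepG2 → compound exposure 24 h → TriZol RNA, oligo(dT) RT → PCR, 6-FAM primer extension, HpaI cut → capillary electrophoresis; activity fitted both directions against DMSO.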
Paired box protein Pax-6 (Homo sapiens), sequence (P26367 whole entry, looked up): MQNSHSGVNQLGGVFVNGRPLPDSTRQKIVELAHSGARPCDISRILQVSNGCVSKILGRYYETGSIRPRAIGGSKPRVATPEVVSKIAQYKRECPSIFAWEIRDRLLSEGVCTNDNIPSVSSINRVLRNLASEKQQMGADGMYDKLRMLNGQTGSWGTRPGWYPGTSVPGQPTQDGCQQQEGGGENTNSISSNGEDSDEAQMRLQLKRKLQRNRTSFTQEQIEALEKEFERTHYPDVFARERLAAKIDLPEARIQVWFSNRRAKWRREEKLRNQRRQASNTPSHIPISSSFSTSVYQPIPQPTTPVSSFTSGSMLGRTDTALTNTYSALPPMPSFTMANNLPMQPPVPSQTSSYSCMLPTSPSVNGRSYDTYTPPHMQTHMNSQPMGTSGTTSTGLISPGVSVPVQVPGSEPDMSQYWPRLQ

Test [2] is described as follows: ATG_PXRE_CIS: Attagene CIS-FACTORIAL HepG2 Assay for human Pregnane X Receptor Element (PXRE) (AID 2282957). The conditions noted are these: HepG2 Attagene CIS-FACTORIAL PXRE reporter, mRNA; actives raise or lower the signal. In outline: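 Multiplexed cis-reporter assay in transiently transfected human HepG2 cells; 24 h chemical exposure. Reporter transcripts quantified by RT-PCR with fluorescent labeling and capillary electrophoresis.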

Test [3] in a line: ATG_PPRE_CIS: Attagene CIS-FACTORIAL HepG2 Assay for human Peroxisome Proliferator-activated Response Element (PPRE) (AID 2282958). The conditions noted are these: HepG2 PPRE cis-element reporter, Attagene transcription factor profiling; actives raise or lower the signal. The method, boiled down: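 Cells are first transfected transiently with the multiplexed reporter library, then dosed for 24 h. Total RNA is reverse-transcribed, amplified, fluorescently end-labeled and HpaI-cut before capillary electrophoresis; activity is fitted bidirectionally against DMSO controls.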

The nature of test [4]: ATG_Sox_CIS: Attagene CIS-FACTORIAL HepG2 Assay for human SRY-box transcription factor (SOX) (AID 2282960). Particulars: HepG2 Attagene cis-factorial SOX reporter, mRNA; actives raise or lower the signal. The method, boiled down:
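Transient MRTU transfection of HepG2; 24 h compound incubation; TriZol RNA, oligo(dT) RT, PCR, 6-FAM primer extension, HpaI cut, CE. Bidirectional fit, DMSO = baseline.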

Test [5] concerns the target Transcription factor Sp1 (Homo sapiens) (UniProt P08047). Kind of test: ATG_Sp1_CIS: Attagene CIS-FACTORIAL HepG2 Assay for human Specificity Protein 1 (Sp1) (AID 2282961). Particulars: HepG2 Sp1 cis-reporter transcription, actives raise or lower the signal. The method, boiled down: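 Endogenous Sp1 activity was gauged in human liver HepG2 cells bearing transfected reporter units under a cis-regulating promoter. After 24 h dosing, reporter mRNA was quantified by RT-PCR with capillary electrophoresis, and activity fitted bidirectionally versus DMSO.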

Test [6] in a line: ATG_SREBP_CIS: Attagene CIS-FACTORIAL HepG2 Assay for human Sterol Regulatory Element Binding (SREBP) (AID 2282962). Particulars: HepG2 Attagene cis-factorial SREBP reporter, mRNA; actives raise or lower the signal. In outline:
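Transfected HepG2 (cis-regulated reporter library, endogenous TFs) → compound 24 h → total RNA → oligo(dT) RT → reporter-specific PCR → FAM primer extension, HpaI cut → CE fluorescence. Fit bidirectional vs DMSO.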

The target in test [7] is Signal transducer and activator of transcription 3 (Homo sapiens) (UniProt P40763). Briefly: ATG_STAT3_CIS: Attagene CIS-FACTORIAL HepG2 Assay for human Signal Transducer and Activator of Transcription 3 (STAT3) (AID 2282963). The conditions noted are these: HepG2, Attagene cis-factorial STAT3 reporter transcription; actives raise or lower the signal. In outline: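 After a 24 h compound incubation, total RNA from MRTU-transfected HepG2 cells was converted to cDNA and reporter sequences PCR-amplified, labelled and profiled by capillary electrophoresis. Gain and loss of signal were referenced to DMSO.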
Signal transducer and activator of transcription 3 (Homo sapiens), sequence (P40763 whole entry, looked up): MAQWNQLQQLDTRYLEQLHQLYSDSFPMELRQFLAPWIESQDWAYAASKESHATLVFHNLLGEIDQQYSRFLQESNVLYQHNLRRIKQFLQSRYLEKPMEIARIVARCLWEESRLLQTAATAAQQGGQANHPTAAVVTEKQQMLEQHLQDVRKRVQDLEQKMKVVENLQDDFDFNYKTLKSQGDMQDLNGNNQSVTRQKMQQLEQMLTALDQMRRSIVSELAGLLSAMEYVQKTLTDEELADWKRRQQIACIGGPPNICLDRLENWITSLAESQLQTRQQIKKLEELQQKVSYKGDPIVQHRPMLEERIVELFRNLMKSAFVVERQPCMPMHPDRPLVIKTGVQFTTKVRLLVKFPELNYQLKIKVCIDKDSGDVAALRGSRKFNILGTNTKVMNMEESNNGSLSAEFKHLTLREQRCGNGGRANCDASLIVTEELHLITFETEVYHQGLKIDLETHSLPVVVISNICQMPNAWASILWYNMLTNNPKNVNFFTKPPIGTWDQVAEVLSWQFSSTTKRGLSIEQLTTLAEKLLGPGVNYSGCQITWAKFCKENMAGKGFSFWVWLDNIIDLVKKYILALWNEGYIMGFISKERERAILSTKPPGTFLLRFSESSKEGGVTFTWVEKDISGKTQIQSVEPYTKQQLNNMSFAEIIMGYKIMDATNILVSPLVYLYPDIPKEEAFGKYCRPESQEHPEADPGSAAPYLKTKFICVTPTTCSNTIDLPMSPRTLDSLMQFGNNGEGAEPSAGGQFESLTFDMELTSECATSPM

A short description of test [8]: ATG_TA_CIS: Attagene CIS-FACTORIAL HepG2 Assay for human TA Basal Promoter (AID 2282964). The conditions noted are these: HepG2 Attagene CIS-factorial TA basal promoter reporter; actives raise or lower the signal. The method, boiled down: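 Steps: transfect HepG2 with MRTUs; dose 24 h; isolate RNA, DNase-treat, reverse-transcribe; PCR and FAM-label reporter cDNA; digest with HpaI 2h at 37 C; run capillary electrophoresis. Activity fitted both directions against DMSO.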

Test [9] in a line: ATG_TCF_b_cat_CIS: Attagene CIS-FACTORIAL HepG2 Assay for human T-Cell-Factor with beta-catenin (TCF/b-cat) (AID 2282965). The conditions noted are these: HepG2 TCF/beta-catenin cis-reporter transcription, actives raise or lower the signal. In outline: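 Measured: reporter mRNA in HepG2 transiently transfected with cis-promoter reporter units, 24 h after chemical addition. Fitting was bidirectional, DMSO as negative control.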

Test [10] is described as follows: ATG_TAL_CIS: Attagene CIS-FACTORIAL HepG2 Assay for human TAL Basal Promoter (AID 2282966).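 Note: background control endpoint measuring basal TAL promoter reporter mRNA not a specific factor.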 Particulars: HepG2 Attagene cis-factorial TAL promoter reporter; actives raise or lower the signal. In outline:
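Steps: transfect HepG2 with multiple reporter transcription units; dose 24 h; isolate RNA, reverse-transcribe, PCR-amplify, label with 6-FAM, digest with HpaI; resolve by capillary electrophoresis. Bidirectional fitting against DMSO baseline.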

Test [11] is described as follows: ATG_TGFb_CIS: Attagene CIS-FACTORIAL HepG2 Assay for human Transforming Growth Factor (TGF) (AID 2282967). Particulars: HepG2 Attagene CIS TGFb reporter, mRNA transcription; actives raise or lower the signal. The method, boiled down: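 Cells were dosed for 24 hours, after which total RNA was reverse-transcribed and reporter sequences amplified, labeled and sized by capillary electrophoresis. Activity was fitted in both directions against DMSO.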

Test [12] concerns the target Estrogen receptor (Homo sapiens) (UniProt P03372). Briefly: ATG_ERa_TRANS: Attagene TRANS-FACTORIAL HepG2 Assay for human Estrogen Receptor alpha (ERa) (AID 2282970; active = hit-call score of the fitted dose curve at least 0.9, where 1 is the maximum). Particulars: HepG2 Attagene TRANS ERa GAL4 reporter, mRNA. The method, boiled down:
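Multiplexed cell-based reporter format in HepG2: chimeric ERa-Gal4 protein drives GAL4-UAS reporter transcription. Fluorescent reporter mRNA quantified by capillary electrophoresis 24 hours after dosing; endpoint fitted as signal gain against DMSO.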

In test [13] the target is Steroid hormone receptor ERR1 (Homo sapiens) (UniProt P11474). Briefly: ATG_ERRa_TRANS: Attagene TRANS-FACTORIAL HepG2 Assay for human Estrogen-Related Receptor alpha (ERRa) (AID 2282971; active = hit-call score of the fitted dose curve at least 0.9, where 1 is the maximum). Particulars: HepG2 Attagene TRANS reporter, ERRa transactivation. The method, boiled down: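 Signal gain relative to DMSO for an ERRa-Gal4 chimeric receptor, read as reporter mRNA by RT-PCR/capillary electrophoresis. Human HepG2 liver cells, transient multiplex reporter transfection, 24 h chemical exposure.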
Steroid hormone receptor ERR1 (Homo sapiens), sequence (P11474 whole entry, looked up, the tested form may be a part): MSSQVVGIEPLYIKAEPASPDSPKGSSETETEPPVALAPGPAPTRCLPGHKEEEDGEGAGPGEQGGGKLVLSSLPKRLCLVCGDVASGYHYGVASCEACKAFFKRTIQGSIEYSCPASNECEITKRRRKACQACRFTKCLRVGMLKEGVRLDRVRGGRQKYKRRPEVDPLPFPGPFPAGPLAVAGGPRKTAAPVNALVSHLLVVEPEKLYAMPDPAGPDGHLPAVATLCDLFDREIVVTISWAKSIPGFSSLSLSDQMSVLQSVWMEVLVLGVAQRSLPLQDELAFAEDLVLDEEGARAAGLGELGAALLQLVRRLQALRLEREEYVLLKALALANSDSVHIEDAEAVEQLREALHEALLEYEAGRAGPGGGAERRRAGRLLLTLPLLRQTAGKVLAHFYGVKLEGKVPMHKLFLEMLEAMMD

In test [14] the target is X-box-binding protein 1 (Homo sapiens) (UniProt P17861). Briefly: ATG_Xbp1_CIS: Attagene CIS-FACTORIAL HepG2 Assay for human X-box Binding Protein 1 (XBP1) (AID 2282972). The conditions noted are these: HepG2 XBP1 cis-element reporter, Attagene multiplex; actives raise or lower the signal. The method, boiled down: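 HepG2, transient MRTU transfection (cis-promoter driven), 24 h compound exposure. Total RNA → oligo(dT) RT → PCR → 6-FAM labeling → HpaI cut → CE. Bidirectional fit vs DMSO.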
X-box-binding protein 1 (Homo sapiens), sequence (P17861 whole entry, looked up): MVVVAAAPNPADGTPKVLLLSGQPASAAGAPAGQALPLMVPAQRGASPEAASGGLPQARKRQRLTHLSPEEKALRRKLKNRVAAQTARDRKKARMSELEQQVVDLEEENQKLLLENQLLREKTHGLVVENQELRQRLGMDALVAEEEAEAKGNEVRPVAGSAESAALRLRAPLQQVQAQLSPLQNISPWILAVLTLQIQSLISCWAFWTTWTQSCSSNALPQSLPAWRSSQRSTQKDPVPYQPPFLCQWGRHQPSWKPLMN

Test [15] in a line: ATG_GAL4_TRANS: Attagene TRANS-FACTORIAL HepG2 Assay for GAL4 (Internal Marker) (AID 2282976; active = hit-call score of the fitted dose curve at least 0.9, where 1 is the maximum). The conditions noted are these: HepG2 Attagene TRANS GAL4 internal marker reporter. In outline: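 Liver HepG2 line bearing multiplexed GAL4-UAS reporter constructs; 24 h chemical treatment. Transcripts were quantified as fluorescent fragments on capillary electrophoresis after RT-PCR and HpaI cut, with activity fitted upward from DMSO.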

Test [16] can be described thus: ATG_VDRE_CIS: Attagene CIS-FACTORIAL HepG2 Assay for human Vitamin D Receptor Element (VDRE) (AID 2282968). Particulars: HepG2 VDRE cis-reporter transcription, actives raise or lower the signal. The method, boiled down: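 In transiently transfected HepG2 liver cells, gain or loss of reporter mRNA after 24 h exposure is scored relative to DMSO, using fluorescence detection by capillary electrophoresis of RT-PCR products.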

The target in test [17] is Estrogen-related receptor gamma (Homo sapiens) (UniProt P62508). Briefly: ATG_ERRg_TRANS: Attagene TRANS-FACTORIAL HepG2 Assay for human Estrogen-Related Receptor gamma (ERRg) (AID 2282977; active = hit-call score of the fitted dose curve at least 0.9, where 1 is the maximum;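 note: hits increase reporter signal over DMSO so potencies reflect activators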). Particulars: HepG2 Attagene TRANS reporter, ERRg transactivation. In outline: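 Transient HepG2 transfectants, 24 h compound exposure, GAL4-UAS reporter mRNA by RT-PCR/6-FAM labelling/capillary electrophoresis; positive direction vs DMSO.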
Estrogen-related receptor gamma (Homo sapiens), sequence (P62508 whole entry, looked up, the tested form may be a part): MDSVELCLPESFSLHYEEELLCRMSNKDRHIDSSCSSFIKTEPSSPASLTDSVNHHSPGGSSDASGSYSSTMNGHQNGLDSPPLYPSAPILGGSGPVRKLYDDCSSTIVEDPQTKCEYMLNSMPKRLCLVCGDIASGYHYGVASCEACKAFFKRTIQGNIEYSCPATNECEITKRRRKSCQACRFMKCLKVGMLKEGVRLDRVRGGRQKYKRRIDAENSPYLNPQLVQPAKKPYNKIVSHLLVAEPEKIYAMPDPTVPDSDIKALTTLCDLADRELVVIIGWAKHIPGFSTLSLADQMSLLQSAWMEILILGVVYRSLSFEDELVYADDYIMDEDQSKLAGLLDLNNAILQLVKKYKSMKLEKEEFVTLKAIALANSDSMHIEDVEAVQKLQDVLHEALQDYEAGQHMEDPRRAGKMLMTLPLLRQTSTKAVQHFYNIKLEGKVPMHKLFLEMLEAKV

Test [18] addresses Nuclear receptor subfamily 1 group I member 3 (Homo sapiens) (UniProt Q14994). Kind of test: ATG_CAR_TRANS: Attagene TRANS-FACTORIAL HepG2 Assay for human Constitutive Androstane Receptor (CAR) (AID 2282969; active = hit-call score of the fitted dose curve at least 0.9, where 1 is the maximum;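 note: activators raise reporter mRNA above DMSO so AC50 marks induction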). The conditions noted are these: HepG2 Attagene TRANS-FACTORIAL CAR reporter. In outline:
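Readout is reporter mRNA induction, quantified by fluorescent primer extension and capillary electrophoresis after RT-PCR. Cells were HepG2 transiently carrying chimeric NR-Gal4 constructs with GAL4-UAS reporters, treated for 24 h; activity scored upward from DMSO.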

Test [19] in a line: ATG_M_19_TRANS: Attagene TRANS-FACTORIAL HepG2 Assay for M19 Transcription Factor (Internal Marker) (AID 2282974; active = hit-call score of the fitted dose curve at least 0.9, where 1 is the maximum). The conditions noted are these: HepG2 Attagene TRANS-FACTORIAL M19 internal marker reporter. The method, boiled down:
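Cells: human HepG2, transiently transfected with multiplexed reporter transcription units. Exposure: 24 h. Detection: RT-PCR of reporter mRNA with capillary electrophoresis. Analysis: gain-of-signal vs DMSO.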

Transcription factor Sp1 (Homo sapiens), sequence (P08047 whole entry, looked up): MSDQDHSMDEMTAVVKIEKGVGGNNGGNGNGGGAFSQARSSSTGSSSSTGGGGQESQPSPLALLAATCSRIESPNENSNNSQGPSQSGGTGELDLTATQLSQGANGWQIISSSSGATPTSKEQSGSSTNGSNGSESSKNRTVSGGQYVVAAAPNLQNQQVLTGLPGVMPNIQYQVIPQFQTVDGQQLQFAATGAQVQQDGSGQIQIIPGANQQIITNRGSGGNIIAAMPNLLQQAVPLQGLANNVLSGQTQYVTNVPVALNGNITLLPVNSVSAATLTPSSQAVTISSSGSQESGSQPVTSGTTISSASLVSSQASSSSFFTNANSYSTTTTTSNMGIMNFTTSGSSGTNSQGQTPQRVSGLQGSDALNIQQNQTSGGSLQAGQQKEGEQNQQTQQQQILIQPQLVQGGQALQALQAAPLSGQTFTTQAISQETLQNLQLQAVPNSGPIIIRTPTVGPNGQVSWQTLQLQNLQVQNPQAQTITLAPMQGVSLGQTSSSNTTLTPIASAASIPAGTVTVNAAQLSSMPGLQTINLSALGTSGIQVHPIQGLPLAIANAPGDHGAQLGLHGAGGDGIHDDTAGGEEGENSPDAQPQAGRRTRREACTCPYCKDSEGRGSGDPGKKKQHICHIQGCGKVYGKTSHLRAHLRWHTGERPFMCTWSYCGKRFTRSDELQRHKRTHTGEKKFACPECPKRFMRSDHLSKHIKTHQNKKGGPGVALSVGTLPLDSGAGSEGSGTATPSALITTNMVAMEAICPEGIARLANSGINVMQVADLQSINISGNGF
Estrogen receptor (Homo sapiens), sequence (P03372 whole entry, looked up, the tested form may be a part): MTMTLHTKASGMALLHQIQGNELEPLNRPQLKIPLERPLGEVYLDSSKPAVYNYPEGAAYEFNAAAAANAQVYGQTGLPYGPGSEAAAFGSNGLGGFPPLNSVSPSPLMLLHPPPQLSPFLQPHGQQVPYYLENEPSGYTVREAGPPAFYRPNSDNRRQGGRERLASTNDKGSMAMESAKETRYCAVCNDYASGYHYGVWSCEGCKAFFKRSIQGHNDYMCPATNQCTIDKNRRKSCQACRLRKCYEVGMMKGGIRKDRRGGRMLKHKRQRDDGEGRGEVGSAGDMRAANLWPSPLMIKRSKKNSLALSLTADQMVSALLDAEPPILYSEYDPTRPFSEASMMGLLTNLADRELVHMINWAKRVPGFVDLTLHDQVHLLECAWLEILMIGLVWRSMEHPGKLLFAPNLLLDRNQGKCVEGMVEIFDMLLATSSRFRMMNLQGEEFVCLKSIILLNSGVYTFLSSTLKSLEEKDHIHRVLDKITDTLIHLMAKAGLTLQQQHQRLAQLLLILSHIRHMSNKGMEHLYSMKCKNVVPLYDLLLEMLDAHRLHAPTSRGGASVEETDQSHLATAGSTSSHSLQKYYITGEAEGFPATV
Nuclear receptor subfamily 1 group I member 3 (Homo sapiens), sequence (Q14994 whole entry, looked up, the tested form may be a part): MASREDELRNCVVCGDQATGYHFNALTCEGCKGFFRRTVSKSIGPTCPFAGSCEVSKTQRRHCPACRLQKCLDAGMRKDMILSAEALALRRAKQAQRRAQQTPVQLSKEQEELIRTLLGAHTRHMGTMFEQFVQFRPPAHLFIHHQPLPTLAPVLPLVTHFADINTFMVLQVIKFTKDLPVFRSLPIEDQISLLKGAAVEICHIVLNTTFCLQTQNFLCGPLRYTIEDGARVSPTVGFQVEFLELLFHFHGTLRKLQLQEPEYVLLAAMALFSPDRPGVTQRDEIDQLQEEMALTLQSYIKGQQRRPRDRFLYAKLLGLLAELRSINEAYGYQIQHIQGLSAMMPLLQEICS

As for `O=C(O)C[C@H](O)C[C@H](O)/C=C/c1c(C2CC2)nc2ccccc2c1-c1ccc(F)cc1`, the call in test [1], in [3], in test [4], in test [5], in test [7] and in test [8] was inactive. Moreover, the molecule was called inactive in test [9], in test [10], in [11], in test [12], in [13] and in [14]. Moreover, the molecule was called inactive in test [15]. Besides, the AC50 in test [2] was 4.9 µM (active); in test [6] it was 0.0712 µM (active).

For the molecule `CCN(CC)c1ccc(C(=C2C=CC(=[N+](CC)CC)C=C2)c2ccc(S(=O)(=O)O)cc2S(=O)(=O)[O-])cc1`, the molecule was called inactive in [1], in test [3], in test [5], in test [7], in test [8] and in test [9]. Moreover, the call in test [10], in [11], in test [16], in test [13], in test [14] and in test [15] was inactive. In addition, the result in test [17] was inactive. The AC50 in test [2] was 63.4 µM (active).

In the case of `Cc1ccc(Nc2ccc(O)c3c2C(=O)c2ccccc2C3=O)cc1`, the molecule was classed as inactive in test [1], in test [3], in test [4], in test [5], in test [6] and in test [7]. The molecule was called inactive in test [8], in [9], in [10], in [16], in [18] and in test [12]. The molecule was classed as inactive in test [14] and in [19]. Further, the AC50 in test [2] was 4.96 µM (active).

Regarding `O=C(O)c1snc(Cl)c1Cl`, the AC50 is 188 µM (active) in [1]; 26.8 µM (active) in [2]; 173 µM (active) in test [4]; 167 µM (active) in [9]; 161 µM (active) in test [16]; 140 µM (active) in test [14]. Further, the call in test [3], in test [5], in [6], in test [7], in test [10] and in [11] was inactive.

The term AC50 denotes the concentration giving half of the maximal activity seen.
